Screening results deposited in PubChem BioAssay by National Center for Advancing Translational Sciences (NCATS).
ERK EGF block: qHTS Assay for Inhibitors of the ERK Signaling Pathway using a Homogeneous Screening Assay; Stimulation with EGF | HEK293-V1b, EGF-stimulated phospho-ERK AlphaScreen | Potency, µM (doses to about 11.5 µM), for inactives: at the top dose activity change, negative = inhibition, hits mostly inhibitors | 130,000 compounds, 0.41% hits; active means well fitted inhibition curve with a large enough effect;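 further: plate controls were stimulated vehicle wells for no effect and unstimulated vehicle basal for full effect; nearly all actives have a fitted effect of over 55% in size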
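HEK293 cells stably expressing V1b receptor, serum-reduced (1% FBS) overnight, pretreated 30 min with compound, then stimulated 5 min with 25 nM EGF; phospho-ERK detected by AlphaScreen SureFire. AC50 from Hill fits, normalized to DMSO and EGF.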
Numbers without * were called inactive; [ ] = another dose, or the depositor's remark. The full list was thinned out, with hits kept by preference. Potency means the concentration at half of the fitted maximal effect.

SMILES	ERK EGF block
CC(=O)O[C@]1(C(C)=O)CC[C@H]2C3C=C(Cl)C4=CC(=O)[C@@H]5C[C@H]5[C@]4(C)C3CC[C@@]21C (some centres undefined)	-1%
CCC(C)NC(=O)C1CCCN1S(=O)(=O)c1ccc(Cl)cc1 (centres undefined)	-25%
CC1C/C(=N/Nc2ccc([N+](=O)[O-])cc2[N+](=O)[O-])CC(C)(C)C1 (centres undefined)	13µM*
CCC1=C2CC[C@H]3C(=O)N(CC(=O)OC)C(=O)[C@H]3[C@H]2[C@@]2(C)C(=NCCc3c[nH]c4ccccc34)OC(=O)N2C1=O	-4%
CCN(CC)c1ccc(N=Nc2nn(C)c(C)c2[N+](=O)[O-])cc1	16µM*
CC(=O)OCCC(C)CCC=C(C)C (centres undefined)	27%
COC(=O)C1=C(C)NC(C)=C(C(=O)OCCCN2CCC(c3ccccc3)(c3ccccc3)CC2)[C@H]1c1cccc([N+](=O)[O-])c1	-11%
CCC(C)C1=CC(=Nc2c(C)n(C)n(-c3ccccc3)c2=O)C=C(C(C)CC)C1=O (centres undefined)	16µM*
COc1ccc(-c2coc3ccc(OC4OC(COC(C)=O)C(OC(C)=O)C(OC(C)=O)C4OC(C)=O)c(OC(C)=O)c3c2=O)cc1 (centres undefined)	-9%
CC1=C(C(=O)O)N2C(=O)C(NC(=O)C(N)c3ccc(O)cc3)C2SC1 (centres undefined)	3%
N=C(N)c1ccc(N2CCN(C3CCN(CC(=O)O)CC3)CC2)cc1	3%
CC(C)[C@@H](CC(=O)N[C@@H]1CCCC[C@H]1C(=O)N[C@H](CC(=O)N[C@@H](CCC(=O)O)CC(=O)O)Cc1ccccc1)NC(=O)C[C@H](Cc1c[nH]c2ccccc12)NC(=O)[C@@H]1CNCC[C@H]1N	-5%
N=c1c2c(ncn1CCCO)Oc1cc(O)ccc1C2c1ccccc1 (centres undefined)	2%[57.5 µM]
Cc1cc(N=Nc2ccc(Cl)cc2)cc(CN2CCCC2)c1O	32µM*
O=C(/C=C/c1ccc(Cl)cc1Cl)NC(=S)Nc1ccc(CN2CCOCC2)cc1	3%
O=C(c1csnn1)N1CCC2(CCCN(Cc3cc(C(F)(F)F)cc(C(F)(F)F)c3)C2)CC1	17%
O=C1/C(=C/c2ccncc2)CCC/C1=C\c1ccncc1	22µM*
CN1Cc2c(C(=O)OC(C)(C)C)ncn2-c2ccsc2C1=O	-12%
CCCCC/C=C\C[C@@H](O)/C=C/C=C/C=C\[C@@H](O)CCCC(=O)O	-9%
O=[N+]([O-])c1ccc(-c2cn3nc(-c4ccccc4)c(-c4ccccc4)nc3n2)cc1	-5%[57.5 µM]
C=C1CC[C@H](O)C/C1=C/C=C1\CCC[C@]2(C)[C@@H]([C@H](C)CCCC(C)(C)O)CC[C@@H]12	10%
O=[N+]([O-])c1ccc(COc2ccc(-c3[nH]ncc3-c3ccc(Cl)cc3)c(O)c2)cc1	6%
Cc1cnc(CNc2ncnc3ccc(-c4ccccc4C#N)cc23)cn1	20%
O=[N+]([O-])c1cccc(-c2ccc(C(=S)N3CCN(c4ccccc4)CC3)o2)c1	25µM*
CO[C@@H](CCO)C[C@H]1O[C@H](C(=O)OC(C)C)CC[C@@H]1C	-1%
SMILES	ERK EGF block
Cc1cccc(NC(=O)CSc2ccc(C(N)=O)cc2[N+](=O)[O-])c1C	-2%
COC(=O)[C@H]1O[C@@H](c2cc(OC)c(C)c(OC)c2O)[C@H](C)[C@@H](O)[C@H]1C	-12%
COC(=O)C1=C(C)[C@H](O)[C@@H](C)[C@](C)(c2cc(OC)c(C)c(OC)c2COc2ccccc2)O1	0%
CN1CCN(c2ncc3nc(-c4cccs4)c(=O)n(C[C@H]4CCCO4)c3n2)CC1	-8%
CC1=NN(c2ccccc2)C(=O)/C1=C/C=C/c1ccccc1	16µM*
Cc1ccc(S(=O)(=O)NC(=O)O[C@@H]2C(=O)c3cc(Br)ccc3O[C@H]2c2ccc3c(c2)OCO3)cc1	5%
Nc1[nH]n(-c2ccccc2)c(=O)c1N=Nc1ccc2c(c1)OCO2	22µM*
CN(C)c1cccc2c1C(=O)c1ccccc1C2=O	13µM*
CC(C)OC(=O)[C@@H]1CC[C@H](C)[C@@H](CCCCO)O1	-20%
COc1cc2cc3c4cc(OC)c(OC)cc4cc[n+]3c(C)c2cc1OC	4%
CCCCC[C@H](O)/C=C/[C@H]1OC(O)C[C@H](O)[C@@H]1C/C=C\CCCC(=O)O (some centres undefined)	3%
COc1ccccc1NS(=O)(=O)c1cc(NC(C)=O)ccc1N1CCCCC1	2%
CCN1C(=O)/C(=C/C=C2/Sc3ccc4ccccc4c3N2CCO)SC1=S	2%
CN(C)c1ncnc2ccc(-c3ccccc3C#N)cc12	51%
COC(=O)C(C(C)=O)C(NC(=O)OC(C)(C)C)c1ccccc1 (centres undefined)	-1%
CC(=O)c1ccccc1OCC(O)CN1CCN(CCN2C(=O)c3cccc4cccc(c34)C2=O)CC1 (centres undefined)	25µM*
O=C1c2cccc3cccc(c23)C(=O)N1CCN1CCN(CC(O)COc2ccc3ccccc3c2)CC1 (centres undefined)	1%
CO[C@@H]1c2cc(F)ccc2/C(=C\CCOC(=O)C/C=C/c2ccccc2)[C@H]1C	-17%
CCCCCCN1C=CC=C/C1=C/C=C(C#N)C#N	10%
CC(=O)O[C@@H]1CC2C(C)(C)C(=O)C=C[C@]2(C)C2CC[C@]3(C)C(=CC[C@H]3C3CO[C@@H](C(C)(C)O)[C@H](O)C3)[C@@]21C (some centres undefined)	-14%
CCCn1c(C)cc(C(=O)CSc2nc3ccccc3c(=O)n2Cc2ccco2)c1C	10%
O=C1CCC/C1=C\c1ccccc1	-8%
C=CCCCCCCCCCCCc1ccco1	8%
c1ccc(-n2nnnc2Sc2ncnc3sc4c(c23)CCCC4)cc1	0%
CCCn1c(-c2ccc(F)cc2)nc2c(NCCN(C(C)C)C(C)C)nc(C)nc21	9%
SMILES	ERK EGF block
O=c1cc(-c2cccc(O)c2O)oc2ccccc12	-4%
O=[N+]([O-])c1cc(C(F)(F)F)cc([N+](=O)[O-])c1NCCCN1CCOCC1	-1%
COC(=O)NC(CCc1ccccc1)C(C(C)=O)C(=O)OC (centres undefined)	5%
O=C(c1ccc(CSc2nc3ccncc3[nH]2)cc1)N1CCN(c2cccc(Cl)c2)CC1	18µM*
CCCCCCCCCCCCCCCCOCC(CO)OC (centres undefined)	-7%
COc1cc(C(CCN2CCOCC2)c2c(OC)cc(OC)c3c2OC(=O)CC3c2ccc(N(C)C)cc2)cc(OC)c1OC (centres undefined)	-15%[57.5 µM]
COc1ccc2c(c1)C(=O)[C@@H](OC(=O)NC1CCCC1)[C@H](c1ccc(OC)c(Br)c1)O2	-5%
COC(=O)CCC(C)C1CCC2C3C(O)C[C@@H]4CC(O)CC[C@@]4(C)C3CC(O)[C@]12C (some centres undefined)	33%
COc1ccc(N2C(=O)CN(Cc3cc(OC)c(OC)c(OC)c3)C2=S)cc1	-5%
COc1ccc([C@@H]2OC2(C(N)=O)C(N)=O)cc1	10%[57.5 µM]
COc1c(-c2coc3cc4c(cc3c2=O)CC(O)C(C)(C)O4)ccc2c1C=CC(C)(C)O2 (centres undefined)	13µM*
COC(=O)[C@@]1(Cc2ccccc2)[C@H]2c3cc(C(=O)N(C)C)n(C[C@H](O)CO)c3C[C@H]2CN1C(=O)c1ccccc1	-1%
COc1ccc(-c2cn[nH]c2C)cc1OC	-11%
COC(=O)c1ccc(NC(=S)NN2CCCCC2c2cccnc2)cc1 (centres undefined)	9%[57.5 µM]
